{"source": "PubChem BioAssay AID1345085", "about": "(National Center for Advancing Translational Sciences (NCATS), 2018)", "note": "Results filed as inconclusive are left out. Values without a mark were called inactive. Activity calls are given as the source filed them. The call rests on the fitted dose curve; in most records, active means well fitted cell-killing curve with a large enough effect; inconclusive means small, poorly fitted or top-dose-only effect, or effect the other way; inactive means no such curve, though single readings can be large or run the other way. *1 amine or outer side, *2 acyl side, *3 side chain or, on linkers, in order; H or OH if unused. Where a SMILES comes first, the peptide text is derived from it. Bridges are numbered along the chain shown (N, C = ends). Roman numbers before positions name the chains, in order. [ ]: non-standard residue; d: D form. Actinocin(9to1) = Cc1c2oc3c(C)ccc(C(=O)[*:1])c3nc-2c(C(=O)[*:2])c(N)c1=O; NMeV = CN[C@H](C(=O)O)C(C)C; Sar = CNCC(=O)O", "data": [{"system": "SW626", "experiment": "Confirmatory qHTS for gynecologic anti-cancer compounds from libraries of approved drugs and bioactive compounds; further: nearly all actives have a fitted effect of over 55% in size; further: potency means the concentration at half of the fitted maximal effect; on activity change, negative = viability loss: on the % scale 0 is the no-effect control and ±100 the full control effect", "settings": "gynecologic cancer cell panel viability, ATPlite luminescence, 48 h; series mostly up to 57.6 µM; activity change, negative = viability loss: at the top concentration", "summary_of_the_method": "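ATP-based luminescent viability (ATPlite) after 48 h drug treatment at 37 °C, 5% CO2, across 57.5 uM–0.977 nM in 1:3 steps. Cells seeded at 1,000 per well 16 h beforehand; IC50 values computed, HEK 293T as selectivity control.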", "values": [{"smiles": "Cc1cnc(Nc2ccc(CN3CCOCC3)cc2)nc1Nc1cccc(S(=O)(=O)NC(C)(C)C)c1", "Potency": "15.3 µM (active)"}, {"smiles": "NC(=O)c1ccc2nc(-c3ccc(Oc4ccc(Cl)cc4)cc3)[nH]c2c1", "activity change, negative = viability loss": "-27.1%"}, {"smiles": "COc1ccc2cc3[n+](cc2c1OC)CCc1cc2c(cc1-3)OCO2", "activity change, negative = viability loss": "0.945%"}, {"smiles": "CN(C)C(CCOc1cccc2ccccc12)c1ccccc1", "note": "(stereo not drawn)", "activity change, negative = viability loss": "-9.38%"}, {"smiles": "COc1cccc2c1C(=O)c1c(O)c3c(c(O)c1C2=O)C[C@@](O)(C(=O)CO)C[C@@H]3O[C@H]1C[C@H](N)[C@H](O[C@@H]2CCCCO2)[C@H](C)O1", "Potency": "7.69 µM (active)"}, {"smiles": "OCCNC1CCCc2c1[nH]c1ccc(-c3ccccc3)cc21", "note": "(stereo not drawn)", "Potency": "19.3 µM (active)"}, {"smiles": "COc1ccc2c(c1OC)C(=O)O[C@@H]2[C@H]1c2c(cc3c(c2OC)OCO3)CCN1C", "activity change, negative = viability loss": "-9.02%"}, {"smiles": "Cn1cnc2c(F)c(Nc3ccc(Br)cc3Cl)c(C(=O)NOCCO)cc21", "Potency": "2.73 µM (active)"}, {"smiles": "CN1C2CCC1CC(OC(=O)[C@H](CO)c1ccccc1)C2", "note": "(stereo partly drawn)", "activity change, negative = viability loss": "-16.8%"}, {"smiles": "O=C(c1ccc(/C=C/c2n[nH]c3ccccc23)cc1)N1CCNCC1", "Potency": "15.3 µM (active)"}, {"smiles": "Cc1[nH]c2ccccc2c1CCNCc1ccc(/C=C/C(=O)NO)cc1", "Potency": "0.0968 µM (active)"}, {"smiles": "CN(NC(=O)CC(=O)NN(C)C(=S)c1ccccc1)C(=S)c1ccccc1", "Potency": "0.0968 µM (active)"}, {"smiles": "COc1cc(N2CCC(N3CCN(C)CC3)CC2)ccc1Nc1ncc(Cl)c(Nc2ccccc2S(=O)(=O)C(C)C)n1", "Potency": "21.7 µM (active)"}, {"smiles": "Cc1nc(Nc2n[nH]c3c2CN(C(=O)NC(CN(C)C)c2ccccc2)C3(C)C)c2sccc2n1", "note": "(stereo not drawn)", "activity change, negative = viability loss": "-17.1%"}, {"smiles": "CNC(=O)c1ccccc1Sc1ccc2c(/C=C/c3ccccn3)n[nH]c2c1", "Potency": "21.7 µM (active)"}, {"smiles": "CN1CCCC(n2nc(Cc3ccc(Cl)cc3)c3ccccc3c2=O)CC1", "note": "(stereo not drawn)", "Potency": "27.3 µM (active)"}, {"smiles": "C1CCC(C(CC2CCCCN2)C2CCCCC2)CC1", "note": "(stereo not drawn)", "Potency": "27.3 µM (active)"}, {"smiles": "CCN(CC)CCNC(=O)c1c(C)[nH]c(/C=C2\\C(=O)Nc3ccc(F)cc32)c1C", "Potency": "22.4 µM (active)"}, {"smiles": "COC(C(=O)N1Cc2[nH]nc(NC(=O)c3ccc(N4CCN(C)CC4)cc3)c2C1)c1ccccc1", "note": "(stereo not drawn)", "activity change, negative = viability loss": "-19.9%"}, {"smiles": "CN(C)C1CCN(C(=O)c2ccc(NC(=O)Nc3nc(N4CCOCC4)nc(N4CCOCC4)n3)cc2)CC1", "Potency": "0.685 µM (active)"}, {"smiles": "CCN1C[C@H](C)n2c(c(O)c3c(=O)n(Cc4ccc(F)c(Cl)c4)nc(C(=O)NC)c32)C1=O", "activity change, negative = viability loss": "7.26%"}, {"smiles": "CN(C[C@@H]1COCCO1)S(=O)(=O)Nc1ccc2ccc3ncc(-c4cnn(C)c4)cc3c(=O)c2c1", "activity change, negative = viability loss": "0.279%"}, {"smiles": "Cc1c2oc3c(C)ccc(C(=O)N[C@@H]4C(=O)N[C@H](C(C)C)C(=O)N5CCC[C@H]5C(=O)N(C)CC(=O)N(C)[C@@H](C(C)C)C(=O)O[C@@H]4C)c3nc-2c(C(=O)N[C@@H]2C(=O)N[C@H](C(C)C)C(=O)N3CCC[C@H]3C(=O)N(C)CC(=O)N(C)[C@@H](C(C)C)C(=O)O[C@@H]2C)c(N)c1=O", "note": "(I: T[dV]P[Sar][NMeV] / II: T[dV]P[Sar][NMeV]; ester I:1-I:C, II:1-II:C; linker I:N-II:N via Actinocin(9to1))", "Potency": "0.0863 µM (active)"}, {"smiles": "CC(Oc1cc(-n2cnc3ccc(CN4CCN(C)CC4)cc32)sc1C(N)=O)c1ccccc1C(F)(F)F", "note": "(stereo not drawn)", "Potency": "24.3 µM (active)"}, {"smiles": "CCOC(=O)C1=C(C)NC2=C(C(=O)CC(C)(C)C2)C1c1ccc(-c2ccccc2)cc1", "note": "(stereo not drawn)", "activity change, negative = viability loss": "8.62%"}, {"smiles": "Nc1nc(Cl)nc2c1ncn2C1OC(CO)C(O)C1F", "note": "(stereo not drawn)", "activity change, negative = viability loss": "-18.5%"}, {"smiles": "CC1(C)[C@@H](O)CC[C@]2(C)[C@H]3C(=O)C=C4[C@@H]5C[C@@](C)(C(=O)O)CC[C@]5(C)CC[C@@]4(C)[C@]3(C)CC[C@@H]12", "activity change, negative = viability loss": "16.5%"}, {"smiles": "Cn1c(=O)c(F)c(Nc2ccc(I)cc2F)c2c(=O)n(CC(O)CO)cnc21", "note": "(stereo not drawn)", "Potency": "0.0544 µM (active)"}, {"smiles": "CCCCN(CCCC)C(=O)CN1C[C@H](c2ccc3c(c2)OCO3)[C@@H](C(=O)O)[C@@H]1c1ccc(OC)cc1", "activity change, negative = viability loss": "-13%"}, {"smiles": "COC(C)(C)CCn1nc(Nc2c(C)cccc2C)c2cnc(Nc3ccc(OCCN4CCCC4)c(F)c3)nc21", "Potency": "19.3 µM (active)"}, {"smiles": "CN(C)c1ccc2nc3ccc(=[N+](C)C)cc-3sc2c1", "Potency": "8.63 µM (active)"}, {"smiles": "Cc1nc(N)nc(N)c1-c1ccc(Cl)c(Cl)c1", "Potency": "3.85 µM (active)"}, {"smiles": "CN(C)c1ccc(-c2nc3ncc(Cl)c(N4CCN(CC(=O)Nc5nccs5)CC4)c3[nH]2)cc1", "activity change, negative = viability loss": "-9.1% [at 19.5 µM]"}]}]}
